Results: ChEMBL document CHEMBL1157539, “Thousands of chemical starting points for antimalarial lead identification” (Nature, 2010)

Key:
Type in all cases: functional
Plasmodium falciparum [1] = experiment: GSK_TCMDC: Inhibition of Plasmodium falciparum 3D7 in whole red blood cells, using parasite LDH activity as an index of growth. Test compounds present at 2uM
Plasmodium falciparum [2] = experiment: GSK_TCMDC: Inhibition of Plasmodium falciparum Dd2 in whole red blood cells, using parasite LDH activity as an index of growth. Test compounds present at 2uM
HepG2 = experiment: GSK_TCMDC: Percent inhibition of human HepG2 cell line. Test compounds present at 10uM.

Row | SMILES | Inhibition (Plasmodium falciparum [1]) [%] | Inhibition (Plasmodium falciparum [2]) [%] | Inhibition (HepG2) [%]
1 | CN(CCN1CCC(c2c[nH]c3ccccc23)CC1)c1ccc(-c2nc3cc(Cl)c(Cl)cc3[nH]2)cc1 | 100 | 100 | 22
2 | CCCCCn1c(Sc2ccc(C#N)c([N+](=O)[O-])c2)nnc1-c1ccc(OC)cc1 | 88 | 44 | 8
3 | Cl.O=C(CNC1=NCCN1)Nc1ccc(NC(=O)Nc2ccc(NC(=O)CNC3=NCCN3)cc2)cc1 | 90 | 75 | 0
4 | Cc1ccc(C(=O)NC2C(=O)NC2c2ccccc2)c(C)c1 (stereo not drawn) | 90 | 0 | 7
5 | CSc1ccc2nccc(Nc3ccc(Oc4ccccc4)cc3)c2c1.Cl | 94 | 68 | 30
6 | COc1ccc2nccc(N/N=C/c3ccc([N+](=O)[O-])cc3)c2c1 | 100 | 68 | 9
7 | CC(C)CNCc1cccc(-c2ccc(CNc3ccc(C(=O)c4ccccc4)cc3)cc2)c1.O=C(O)C(F)(F)F | 97 | 0 | 10
8 | FC(F)(F)c1ccc2[nH]c(-c3cccc(-c4ccc(CNCC5CCCO5)cc4)c3)nc2c1.O=C(O)C(F)(F)F (stereo not drawn) | 99 | 99 | 29
9 | Cc1ccccc1C1CCN(C2CCC(NC(=O)/C=C/c3ccc(C#N)cc3)CC2)CC1 (stereo not drawn) | 87 | 13 | 39
10 | O=C(Nc1cc(Cl)ccc1O)c1cnn2c(C(F)(F)F)cc(-c3cccs3)nc12 | 100 | 74 | 8
11 | CCc1ccc(NC(=O)N(CCCn2ccnc2)Cc2csc(-c3ccc(CNCc4ccccc4)cc3)n2)cc1.O=C(O)C(F)(F)F | 100 | 39 | 9
12 | NC(=O)C1CCN(Cc2cccc(-c3cccc(-c4nc5cc(F)ccc5[nH]4)c3)c2)CC1.O=C(O)C(F)(F)F | 100 | 7 | 15
13 | O=C(c1ccc(-c2cnc3[nH]cc(-c4ccc(C(=O)N5CCOCC5)cc4)c3c2)cc1)N1CCOCC1 | 91 | 0 | 19
14 | O=C(O)C(F)(F)F.O=[N+]([O-])c1cccc(CNCC2CCC(CNCc3cccc([N+](=O)[O-])c3)CC2)c1 (stereo not drawn) | 100 | 76 | 39
15 | Cl.O=S(=O)(Nc1ccc2nccc(N3CCNCC3)c2c1)c1ccc(-c2ccccc2)cc1 | 100 | 0 | 0
16 | CS(=O)(=O)c1ccc(CNCc2ccc(-c3cccc(-c4nc5cc(C(F)(F)F)ccc5[nH]4)c3)cc2)cc1.O=C(O)C(F)(F)F | 100 | 100 | 54
